Measured values reported in PubChem BioAssay AID588852 (The Scripps Research Institute Molecular Screening Center, 2011).
Screen size: about 360,000 compounds; about 4,600 (1.3%) were called active.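 How the source made its calls: active means percent inhibition above its own plate's cutoff, namely the mean of that plate's compound wells plus 3 SD; inactive means the rest.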 Many of the other results were omitted from the sample, so actives are more common in it than they were.

target: Muscarinic acetylcholine receptor M1 (Homo sapiens) (UniProt P11229); assay: human M1 muscarinic receptor antagonists, primary screen, CHO-K1 cells, Fluo-8 calcium fluorescence, 1536-well (AID 588852); conditions: CHO-K1 hM1, Fluo-8 calcium fluorescence, ACh EC80 antagonist; at 3 µM; active compounds read high;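 further: peak over basal fluorescence ratio during 140 s after agonist addition; 0% = ACh EC80 plus DMSO and 100% = DMSO alone without agonist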
Sequence (P11229 whole entry, looked up): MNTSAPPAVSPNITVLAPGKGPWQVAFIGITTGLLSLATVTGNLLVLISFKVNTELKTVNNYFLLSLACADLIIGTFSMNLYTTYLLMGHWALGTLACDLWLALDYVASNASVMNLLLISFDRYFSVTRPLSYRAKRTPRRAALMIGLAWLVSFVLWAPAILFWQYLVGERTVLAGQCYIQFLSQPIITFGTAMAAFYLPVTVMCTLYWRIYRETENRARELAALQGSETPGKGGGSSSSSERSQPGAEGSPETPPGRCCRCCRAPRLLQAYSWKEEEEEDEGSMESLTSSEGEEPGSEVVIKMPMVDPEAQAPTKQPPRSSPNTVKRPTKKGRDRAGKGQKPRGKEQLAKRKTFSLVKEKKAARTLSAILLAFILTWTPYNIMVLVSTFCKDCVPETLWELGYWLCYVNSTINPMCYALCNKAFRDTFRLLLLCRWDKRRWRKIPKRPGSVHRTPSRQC

Structure (SMILES)	inhibition
CC(O)(c1cccc(F)c1)c1nc(-c2ccc3c(c2)OCO3)cs1 (stereo not given)	1.89% (inactive)
O=C(Cn1cnc2ccccc2c1=O)NCC1COc2ccccc2O1 (stereo not given)	-3.89% (inactive)
CC(C)C[C@H](NC(=O)[C@@H]1O[C@H]1C(=O)O)C(=O)NCCCCN=C(N)N	-28.2% (inactive)
CC(C)CCNC(=O)c1[nH]c(C(F)(F)F)nc1-c1ccccc1	-26.6% (inactive)
CC1CCCC(C)N1C(=O)COC(=O)COc1ccccc1C#N (stereo not given)	-15.1% (inactive)
CCOC(=O)c1[nH]c2ccc(C)cc2c1N=C(C)N(C)C	33.5% (active)
Cc1cc2oc(=O)cc(CN(C)Cc3ccccc3)c2cc1Cl	-3.35% (inactive)
COc1ccc(CCNC(=O)CCNS(=O)(=O)c2cc(Br)cnc2N)cc1OC	-19.1% (inactive)
CCCCN(C)C(=O)c1ccc2c(c1)N(CC)C(=O)c1ccccc1S2(=O)=O	37.7% (active)
O=C(Nc1cccc(Cl)c1N1CCOCC1)c1ccc2c(c1)OCCO2	-6.53% (inactive)
O=C(NC(c1ccc(-c2ccccc2)cc1)c1cnccn1)C1CCN(CCOc2ccc(Cl)cc2Cl)CC1 (stereo not given)	-16.7% (inactive)
CCN(CCCCOC(=O)c1ccc(OC)c(OC)c1)C(C)Cc1ccc(OC)cc1 (stereo not given)	91.6% (active)
O=C(N=C1SC2CS(=O)(=O)CC2N1c1ccccc1)c1ccccc1 (stereo not given)	-9.89% (inactive)
CCOC(=O)N1CCN(C(=O)c2nn(-c3ccc(C)cc3)c(=O)c3c2c2ccccc2n3C)CC1	3.41% (inactive)
CCN(CCCNC(=O)CSc1cc(=O)n(C)c2cc(Cl)ccc12)Cc1ccccc1	2.6% (inactive)
Cc1cc(Br)cn2c(Cc3cccc(F)c3)c(-c3cccc(Br)c3)nc12	-3.87% (inactive)
Cc1nc2nc(C)c(NS(=O)(=O)c3ccc(C(C)(C)C)cc3)c(=O)n2[nH]1	20.2% (active)
CCC(=O)Nc1ccc2c(c1)nc(CCN1CCN(c3ccccn3)CC1)n2C	41.9% (active)
CC(C)Cc1ccc(-c2cc3nc(NCc4cccc(Cl)c4)ccn3n2)cc1	-8.68% (inactive)
CC(=O)N1c2ccc(S(=O)(=O)N3CCCC(C(=O)Nc4ccc(C)cc4C)C3)cc2CC1C (stereo not given)	-10.3% (inactive)

Structure (SMILES)	inhibition
Fc1ccccc1CCNc1nnnn1-c1ccccc1	-15.4% (inactive)
O=C(NCCCn1ccnc1)c1cc2c(s1)CCCC2	-5.2% (inactive)
CCn1c(C(C)C)n[nH]c1=S	-7.45% (inactive)
COc1ccc(CN2C3CCCC2CC(NC(=O)c2cccc(F)c2)C3)cc1 (stereo not given)	32.6% (active)
Cc1ccc(S(=O)(=O)N2CCC(C(=O)N[C@@H](C)C(=O)NCc3ccccc3)CC2)cc1	4.54% (inactive)
CC1=C(C(=O)N(C(C)C)C(C)C)CC(CC(=O)NCCCCc2ccccc2)C(=O)N1CCC1=CCCCC1 (stereo not given)	-20.5% (inactive)
O=S(=O)(Nc1ccc(Oc2ncccn2)c(Cl)c1)c1ccc(F)cc1	-16.8% (inactive)
O=C(CC(O)(C(F)(F)F)C(F)(F)F)Nc1ccc(Cl)c(Cl)c1	41.1% (active)
COc1ccccc1CC1(C)C(=O)Nc2ccc(OC(F)(F)F)cc21 (stereo not given)	-12.6% (inactive)
CN(CC(=O)Nc1ccc(Cl)c(C(F)(F)F)c1)C(=O)CCC(=O)c1ccccc1	10.7% (inactive)
Cn1cnnc1Sc1ccc(CN2CCN(C3CCCC3)C(CCO)C2)o1 (stereo not given)	25.2% (active)
COc1ccccc1N1CCN(CC(=O)NCCc2ccc(S(N)(=O)=O)cc2)CC1	4.39% (inactive)
NC(c1csc(NC(=O)Nc2cccc(C(F)(F)F)c2)n1)C1CCCCC1 (stereo not given)	2.03% (inactive)
COc1ccc(C(C(=O)NC2CCCCC2)N(C(=O)Cc2c[nH]c3ccccc23)c2ccccc2)cc1OC (stereo not given)	-2.89% (inactive)
Cc1ccc(C(C)C)cc1OCC(=O)Nc1ccccc1N1CCCC1	-19.6% (inactive)
COCCn1c(SCC(=O)Nc2cc(OC)ccc2OC)nc2c(c1=O)SC(C)C2 (stereo not given)	-11.7% (inactive)
CCC1=Nc2cc(C(=O)NCCCN3CCOCC3)ccc2Sc2ccc(Br)cc21	1.43% (inactive)
COc1ccccc1CNc1nc(Nc2ccccc2Cl)c2sccc2n1	30.1% (active)
COC(=O)C1=C(C)N(C)C(=O)NC1c1ccc([N+](=O)[O-])o1 (stereo not given)	0.09% (inactive)
Cc1cccc(C)c1NC(=O)c1ccc(CN2CCc3ccccc3C2)cc1	4.61% (inactive)

Structure (SMILES)	inhibition
O=C(NCCN1CCOCC1)c1ccccc1N1C(=O)[C@@H]2Cc3c([nH]c4ccccc34)C(c3cccc(Cl)c3)N2C1=O (stereo not given in full)	9.91% (inactive)
O=C(Cc1ccccc1)Nc1c(Cl)ccc2nsnc12	-7.81% (inactive)
CCCCN1C(=O)/C(=C2/C=CC=CN2C)SC1=S	37.9% (active)
COc1ccccc1CN1CCN(Cc2cc(OC)c(OC)cc2OC)CC1	-21.9% (inactive)
CC(Sc1sc(=S)sc1SC(C)C(=O)O)C(=O)O (stereo not given)	1.12% (inactive)
O=C(CSCc1ccc(Br)cc1)Nc1ccc(S(=O)(=O)N2CCCCCC2)cc1	4.8% (inactive)
CCCCNc1c(-c2cccc(Sc3ccc(OC)cc3)c2)nc2ccccn12	36.9% (active)
CN1OC[C@@H]2CN(C(=O)C(C)(C)C)[C@H](c3ccc(-n4ccnc4)cc3)C[C@@H]21	13.8% (inactive)
COc1ccc(S(=O)(=O)NC(C)C(=O)N2CCCCCC2)cc1 (stereo not given)	-12.2% (inactive)
CN(Cc1ccccc1)C(=O)c1ccc(COc2ccccc2)cc1	-0.5% (inactive)
CC(=O)NS(=O)(=O)c1ccc2c(c1)Cc1cc(S(=O)(=O)NC(C)=O)ccc1-2	-13.4% (inactive)
CN(C)CC/C=C1\c2ccccc2CSc2ccccc21	96.1% (active)
O=C(NNC(=O)c1ccc(-c2ccccc2)cc1)Nc1ccccc1	-2.91% (inactive)
CCCNC(=O)C1(C)CCN(Cc2csc(-c3ccc(Cl)cc3)n2)C1 (stereo not given)	15.8% (inactive)
Cc1cc2c(cc1C)N1C(=O)c3cc4ccccc4cc3NC(=O)C1C(=O)N2 (stereo not given)	-27% (inactive)
Cc1cccc(CN2CCC(n3nccc3NC(=O)c3ccccc3C)CC2)n1	-7.86% (inactive)
CC12CN(Cc3ccccc3)CC(C)(CN(Cc3ccccc3)C1)C2=NO	38.2% (active)
CC(C)OCC(O)CN1CCN(C(c2ccccc2)c2ccccc2)CC1 (stereo not given)	24.4% (inactive)
CN(C(=O)CN1C(=O)NC(C)(CCc2ccccc2)C1=O)c1ccccc1 (stereo not given)	-11.9% (inactive)
CCN1/C(=C\c2ccc3ccccc3[n+]2CC)Sc2cc(C)ccc21	59% (active)
